HCMV inh: blocks human cytomegalovirus replication | HFF cells, HCMV-luciferase reporter, 72 h; active compounds read low | activity change, negative = inhibition, % at 57.5 µM | 410,000 tested, 4.5% active; in the data active means activity change below about -60%; inconclusive means no clear call, values can overlap the other calls; inactive means above about -39%
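Luciferase read-out from HCMV-luciferase-infected HFFs (MOI 1 PFU/cell) 72 h post infection at 37C; compounds added after 16 h cell attachment; activity normalized between buffer-only basal and Salinomycin (10uM) inhibitor controls.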
FBPA Giardia inh: inhibitors of Giardia lamblia fructose-1,6-bisphosphate aldolase; A8B2U2; purified Giardia FBPA; Potency, µM (titrated, usually from 59.6 µM), for inactives: top-dose activity, negative = inhibition, actives largely listed as inhibitors; 290,000 tested, 0.71% active; further: potency means the concentration at half of the fitted maximal effect; nearly all actives have a fitted effect of over 55% in size
Target sequence (A8B2U2 whole entry, looked up): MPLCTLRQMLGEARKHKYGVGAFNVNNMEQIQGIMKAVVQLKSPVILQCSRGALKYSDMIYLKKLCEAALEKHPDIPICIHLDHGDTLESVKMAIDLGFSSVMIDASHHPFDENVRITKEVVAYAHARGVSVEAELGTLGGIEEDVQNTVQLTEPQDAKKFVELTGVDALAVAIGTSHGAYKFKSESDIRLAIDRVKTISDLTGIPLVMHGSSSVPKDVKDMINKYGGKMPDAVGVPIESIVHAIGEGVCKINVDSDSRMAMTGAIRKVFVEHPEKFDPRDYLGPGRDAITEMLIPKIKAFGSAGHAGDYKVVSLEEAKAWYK
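40 nM FBPA preincubated 10 min at RT with compound (up to 57.5 uM final), then substrate plus GAPDH/TPI/NAD/arsenate coupling and diaphorase/resazurin added. Fluorescence read after 20 min at RT, 525/598 nm.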
Lassa entry inh: inhibitors of Lassa virus binding or cell entry; Lassa virus pseudotype entry inhibition, cell reporter; Potency, µM (highest dose often 37.9 µM), without a hit: at the top dose activity change, negative = inhibition, most hits filed as inhibitors; 300,000 tested, 1.2% active; AID 540256; calls by dose curve; tested in HEK293 cells; further: potency means the concentration at half of the fitted maximal effect; nearly all actives have a fitted effect of over 50% in size
HCV inh: blocks hepatitis C virus | Huh7.5.1 HCVcc-Cre infection, luciferase reporter, 44 h | Potency, µM (top dose mostly 41.8 µM), for the others: top-dose activity change, negative = inhibition, usual class: inhibitors | 340,000 tested, 3.4% active; further: potency means the concentration at half of the fitted maximal effect
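A cell-based infection assay in which seeded cells (1,000 per well) receive test compound after 4 h, are inoculated with HCVcc-Cre at approximately 0.5 moi, and are incubated 44 h before luminescence detection.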
MARV entry inh: inhibitors of Marburg virus binding or cell entry; 300,000 tested, 1.8% active; Marburg virus pseudotyped entry inhibition, cell reporter; Potency, µM (top dose mostly 37.8 µM), for the others: top-dose activity change, negative = inhibition, actives largely listed as inhibitors; AID 540276; calls by dose curve; tested in HEK293 cells; further: potency means the concentration at half of the fitted maximal effect
FMDV inh: foot and mouth disease virus antiviral activity; FMDV antiviral cell-based qHTS; Potency, µM (top dose mostly 57.9 µM), inactives show at the highest dose activity change, negative = inhibition, actives largely listed as inhibitors; 410,000 tested, 1.2% active; AID 1159524; calls by dose curve; tested in HEK293T cells; further: read-out not given here; potency means the concentration at half of the fitted maximal effect; nearly all actives have a fitted effect of over 45% in size
* = called active by the depositor; ? = inconclusive; . = not tested or not shown; ! = a repeat was not active; [ ] = remark or other dose. In the library only some 8.3% were active in any assay of this set; here they are far more common. Unless noted, the call rests on the fitted dose curve; in most records, active means well fitted curve in the direction sought with a large enough effect; inconclusive means small, poorly fitted or top-dose-only effect, or another doubt; inactive means no such curve, though single readings can be large; an effect the other way counts as inactive or inconclusive. On the % scale 0 is the no-effect control and ±100 the full control effect.

SMILES	HCMV inh	FBPA Giardia inh	Lassa entry inh	HCV inh	MARV entry inh	FMDV inh
Cc1ccc(C(=O)CSc2nnc(CNc3ccc(C)cc3C)n2Cc2ccco2)cc1	16.9	-1.4%	25.9µM*	?	?	?
Clc1cccc(N2CCN(c3c4c(nc5nncn35)CCC4)CC2)c1	-64.8*	.	8.8%[46.1 µM]	.	?	22.4µM*
COC(=O)C/C=C\[C@@H](C)[C@@H](/C=N\OC[C@@H]1O[C@H](c2ccccc2)C=C[C@@H]1Oc1ccc(OC)cc1)NS(=O)(=O)c1ccc(C)cc1	.	1.3%[12.9 µM]	.	.	1.0%[14.2 µM]	.
Cc1ccc(-n2c(-c3ccccc3)c[nH]c2=S)cc1	-74.0*	1.1%	?	?	-1.6%[46.1 µM]	?
CCOc1ccc(CNC(=O)CCC(=O)N2CC3CCCN3c3ccccc32)cc1 (centres undefined)	12.9	.	15.1%[46.1 µM]	.	.	-20.6%
N#CCCn1c(=O)cnc2cnc(Oc3cccc(Cl)c3)nc21	.	5.9%	.	.	.	-10.0%
O=C(c1ccc(Cl)cc1)C1CCN(Cc2ccccc2)CC1	-12.9	1.8%	.	-10.4%	.	-23.8%
Cc1ccc(C)c(NC(=O)c2cc(S(=O)(=O)NCCC3=CCCCC3)ccc2F)c1	-34.2	.	-22.3%[46.1 µM]	.	.	12.5%
COc1cccc(/C=N/NC(=O)c2c(C)nc3ccc(Br)cn23)c1O	.	7.0%	5.17µM*	4.47µM*	1.83µM*	-22.4%
CCN(CC)C(=O)CSc1nc2ccccc2c(=O)n1CC	-26.0	5.7%	-7.9%	-7.1%	-4.0%	0.0%
CCC(=O)N=c1sc2cc(F)cc(F)c2n1C	-61.7*	.	.	-20.5%	.	30.5%
COc1ccc(N2CCN(C(=O)CSc3ccc(C)cc3)CC2)cc1	-4.5	3.0%	13.6%	7.8%	19.9%[14.2 µM]	6.6%
Cn1c(/C=N/c2nc3ccccc3[nH]2)nc2ccccc21	-104.3*	1.5%	-16.8%	19.3%	-9.2%	46.4%
C=C1C(=O)OC2C=C(CO)CCC=C(CO)CC(OC(=O)C(C)C)C12 (centres undefined)	7.3	.	?	?	?	39.8µM*
O=c1[nH]nc(-c2ccc(NCCO)c([N+](=O)[O-])c2)c2ccccc12	-29.0	10.1%	-12.9%[46.1 µM]	12.2%	-18.1%[46.1 µM]	-12.0%
CCOC(=O)N1CCC(NC(=O)c2ccc3c(c2)N=C(CC)c2ccccc2S3)CC1	?	0.1%	.	10µM*	.	-29.5%
CC(=O)N1CCC[C@H]1C(=O)NCC1Cc2cc(-c3cccc(OC(F)(F)F)c3)ccc2O1 (some centres undefined)	.	.	.	.	.	-7.3%
Cc1ccccc1Cn1nnc2c(=O)[nH]c(C3CCCN(C(=O)c4ccc(F)cc4)C3)nc21 (centres undefined)	16.0	.	?	.	-14.0%[46.1 µM]	-19.2%
O=S(=O)(c1cccc(F)c1)N1CCN(c2ncnc3scc(-c4ccc(F)cc4)c23)CC1	-28.5	.	?	?	?	?
Cc1c2c(cc3c1[nH]c1ccccc13)C=NCC2	2.6	.	7.8%[46.1 µM]	10µM*	?	-6.3%
Cc1ccc(S(=O)(=O)N2CCOCC2)cc1C(=O)N1CCN(c2ccc(C(F)(F)F)cn2)CC1	-76.3*	.	?	10µM*	?	?
Cc1ccc(NC(=O)Nc2nnc(N(C)Cc3ccccc3)s2)cc1	10.5	.	-24.4%[46.1 µM]	.	?	-18.4%
CC1=C[C@@H](COCc2ccccc2)O[C@@]2(C1)C(=O)N(CC1CC1)c1ccccc12	.	.	.	.	0.8%[14.2 µM]	.
CCn1c(=O)c2cc(C(=O)NCCOC)sc2c2ccccc21	113.3	0.3%	-0.1%[46.1 µM]	10µM*	9.3%[46.1 µM]	-10.7%
O=C1CN=C(c2ccc(Br)cc2)c2c(sc3c2CCCC3)N1CCN1CCCCC1	-96.7*	9.6%	.	-18.0%	.	?
SMILES	HCMV inh	FBPA Giardia inh	Lassa entry inh	HCV inh	MARV entry inh	FMDV inh
O=C1NC(=S)N/C1=C/c1cccnc1	-63.3*	-0.4%	.	-0.4%	.	-14.6%
COc1cccc(C(=O)C(C#N)=C(SC)SC)c1	115.8	0.2%	.	?	.	28.2µM*
COc1ccc(N(CC(=O)N/N=C/c2cccs2)S(=O)(=O)c2ccccc2)cc1	-66.7*	2.8%	?	?	-12.3%[46.1 µM]	4.0%
CN(C)CC(=O)Nc1cc(C(F)(F)F)ccc1Cl	42.3	-0.2%	0.4%	2.4%	10.4%	-16.6%
COc1ccc(NC(=O)COc2ccccc2Cc2ccccc2)cc1S(N)(=O)=O	-72.9*	2.7%	?	10µM*	?	?
Cc1ccc(C(=O)O/N=C(\N)c2ccccn2)c(Cl)c1	-80.4*	9.4%	.	-27.9%	.	10µM*
COc1cc(Nc2ncnc3onc(-c4ccc(Cl)cc4)c23)cc(OC)c1	-22.0	.	-21.8%[46.1 µM]	.	.	0.0%
Cc1sc2c(c1C)c(=O)n(-c1ccc(Cl)cc1)c(=O)n2CC(=O)c1ccccc1	-4.9	.	-0.3%[46.1 µM]	.	-2.6%[46.1 µM]	-22.1%
C/C=C1/C2C=C(C)CC1(N)c1ccc(=O)[nH]c1C2 (centres undefined)	.	3.8%	.	.	.	.
CCCCNC(=O)CSc1nc2ccccc2c(=O)n1CC1COc2ccccc2O1 (centres undefined)	36.8	-1.4%	-1.5%	2.82µM*	-2.4%	0.3%
NC(=O)C1=CN(C2OC(COP(=O)(O)OP(=O)(O)OC[C@H]3O[C@@H](n4cnc5c(N)ncnc54)[C@H](OP(=O)(O)O)[C@H]3O)C(O)C2O)C=CC1 (some centres undefined)	.	-1.7%	.	.	-6.0%	.
Cc1cccc(CN(CC(=O)N/N=C/c2cccs2)S(=O)(=O)c2ccc(Cl)cc2)c1	-16.4	-13.4%	?	11.2µM*	?	?
CCCOc1ccc(NC(=O)CC2C(=O)N(c3ccccc3)C(=O)N2CCC(C)C)cc1 (centres undefined)	12.0	.	3.3%[46.1 µM]	.	.	-5.8%
C/C(=N\NC(=O)c1ccncc1)C12CC3CC(CC(C3)C1)C2	-3.7	3.8%	-4.7%	4.7%	5.6%	-11.3%
CN(C)S(=O)(=O)c1ccc(NC(=O)/C=C/c2ccccc2Cl)cc1	?	-7.6%	-20.4%	8.91µM*	?	14.2%
C[C@H](CO)N1C[C@H](C)[C@@H](CN(C)C(=O)Nc2ccc(C(F)(F)F)cc2)Oc2c(NS(=O)(=O)c3cn(C)cn3)cccc2C1=O	-10.1	.	.	2.82µM*	.	39.8%
CC1CN(CN2C(=O)c3ccccc3C2=O)CC(C)O1 (centres undefined)	16.1	0.0%	?	8.0%	?	-1.6%
CCOC(=O)c1c(-c2ccc([N+](=O)[O-])cc2)[nH]c2ccc(C)cc12	-22.0	.	.	.	.	.
Cc1cc(OCC(=O)NNC(=O)c2cccs2)ccc1Br	-73.4*	2.0%	14.4%[46.1 µM]	4.2%	6.1%[46.1 µM]	0.0%
CCc1cc(C(=O)NNC(=S)NC(C)c2ccccc2)cs1 (centres undefined)	-73.1*	3.5%	-13.9%	0.7%	-16.1%	-25.0%
O=[N+]([O-])c1cnn(-c2nc(-c3ccco3)cc(C(F)(F)F)n2)c1	-96.5*	3.9%	?	-24.1%	-2.3%	-4.9%
COc1cccc(Cc2nc3ccccc3nc2SCC(=O)Nc2ccccc2F)c1	-37.8	.	7.4%[46.1 µM]	.	.	-3.2%

From PubChem
